Experimental findings from PubChem BioAssay (Tox21) are described below.

Molecules are shown by their SMILES. Inconclusive results are not listed. A call without a number means that no potency is given here. Active and inactive are the calls of the source. Calls come from the whole dose curve.

The assay in a line: p53 small molecule agonists, cell-based qHTS assay with rat liver microsomes: qHTS cell viability counter screen (AID 1963580). Note: nearly all actives have a fitted effect of over 45% in size. The note with it: p53RE-bla HCT-116 + rat microsomes, ATP viability, 16 h; series mostly up to 66 µM. From the text: National Center for Advancing Translational Sciences [NCATS]
Division of Preclinical Innovation [DPI]
U.S. Environmental Protection Agency [EPA]
National Institutes of Environmental Health Sciences [NIEHS]
National Toxicology Program [NTP]
U.S. Food and Drug Administration [FDA]
p53, a tumor suppressor protein, is activated following cellular insult, including DNA damage and other cellular stresses. The activation of p53 regulates cell fate by inducing DNA repair, cell cycle arrest, apoptosis, or cellular senescence. The activation of p53, therefore, is a good indicator of DNA damage and other cellular stresses. The CellSensor p53RE-bla HCT-116 cell line contains a stably integrated beta-lactamase reporter gene under control of the p53 response elements. The activation of the reporter gene under culture conditions can be detected by fluorescence intensity. This cell line was used to screen the Tox21 10K compound library in the condition of presence of rat liver microsomes and to identify agonists that activate the p53 signaling pathway after in vitro metabolic activation (Ooka et al., Archive of Toxicology 96:1975-1987, 2022). The cytotoxicity of the Tox21 compound library against the p53 RE-bla HCT-116 cell line was tested in parallel by measuring the intra cellular ATP content in the same wells.
Tox21 Assay Protocol Summary:
The p53RE-bla cells were dispensed at 4,000cells/3ul/well in 1536-well black-clear bottom plates. After the assay plates were incubated at 37 C, 5% CO2 incubator for 5 hours, 23 nL of compounds dissolved in DMSO, positive controls or DMSO only was transferred to the assay plate. Following compound addition, 3 uL of rat liver microsomes (Molecular Toxicology, Boone, NC) at final concentration of 0.5 mg/mL and 1uL of B-Nicotinamide adenine dinucleotide 2'-phosphate (NADPH) at final concentration of 0.5 mg/mL were transferred to the assay plate. The plates were incubated at 37 C for 16 hours. 1 uL of LiveBLAzer detection mixture was added to each well and the plates were incubated at room temperature in the dark for 2 h. Fluorescence intensity at 460 and 530 nm emission and 405 nm excitation were measured by an Envision plate reader. For cell viability readout that measures cytotoxicity, 4 ul/well of CellTiter-Glo reagent was added into the assay plates using a Flying Reagent Dispenser. After 30 min incubation at room temperature, the luminescence intensity in the plates was measured using a ViewLux plate reader.
(In general: qHTS replaces the single test concentration by a dilution series.)
Turning to `CCCC(=O)OCCC(C)CCC=C(C)C` (stereo not given), the Potency entry is “inactive”.

Consider `CC1(C)CCC[C@]2(C)[C@H]3CC(=O)O[C@]3(C)CC[C@@H]12`, for which the Potency entry is “inactive”.

As for `N[C@@H](CCC(=O)N[C@@H](CS)C(=O)NCC(=O)O)C(=O)O`, the activity change, negative = cytotoxicity was 0.778% [at 13.5 µM] (inactive).

In the case of `Cc1cccc(Nc2ccccc2)c1`, the Potency entry was “inactive”.

For the compound `Cc1cc(C)c(C)c(C)c1`, the Potency entry is “inactive”.

As to `CCCCCCCCCCCCCCCS(=O)(=O)Oc1ccccc1`, the Potency result is “inactive”.

As to `CC[C@@H]([C@H](C)O)n1ncn(-c2ccc(N3CCN(c4ccc(OC[C@@H]5CO[C@@](Cn6cncn6)(c6ccc(F)cc6F)C5)cc4)CC3)cc2)c1=O`, the Potency entry was “inactive”.

Consider `COc1ccc(CCN(C)CCCN2CCc3cc(OC)c(OC)cc3CC2=O)cc1OC`, for which the Potency entry was “inactive”.

On to `CCn1c(=O)c2c(nc(/C=C/c3ccc(OC)c(OC)c3)n2C)n(CC)c1=O`, for which the Potency entry was “inactive”.

With `CN(C)C(=O)Nc1ccccc1`, the Potency result is “inactive”.

Consider `CCN1C=CN(C)C1C` (stereo not given), for which the Potency result was “inactive”.

In the case of `O=C(Nc1ccc(S(=O)(=O)N2CCOCC2)cc1)c1cc(Cl)ccc1NS(=O)(=O)c1ccc(Cl)s1`, the Potency result is “inactive”.

On to `CCCc1ccc(OC)cc1`, for which the Potency entry was “inactive”.

`CCC(C)(C)OC`: the Potency result was “inactive”.

Take `COCC(=O)O[C@]1(CCN(C)CCCc2nc3ccccc3[nH]2)CCc2cc(F)ccc2[C@@H]1C(C)C`: the Potency result was “inactive”.

In the case of `CCC[Si](OC)(OC)OC`, the Potency result was “inactive”.

Regarding `O=[N+]([O-])c1ccc(O/N=C/c2cc(Br)c(O)c(Br)c2)c([N+](=O)[O-])c1`, the Potency entry is “inactive”.

As for `CCCCCC[C@@H](O)C/C=C\CCCCCCCC(=O)OC`, the Potency result was “inactive”.

As to `Nc1ccc(O)c(N)c1`, the Potency entry is “inactive”.

For `Cc1cccc(Br)c1`, the Potency result was “inactive”.

For `Cc1ccc2ccc3cccc4ccc1c2c34`, the Potency result is “inactive”.

On to `COc1cc(C(C)C)c2c(c1)S(=O)(=O)N(COc1cc(=O)n3cccc(OCCN4CCCCC4)c3n1)C2=O`, for which the activity change, negative = cytotoxicity was -0.988% [at 13.5 µM] (inactive).

Turning to `CNS(=O)(=O)c1cc(C(=O)N2CCC(CCN3C4CCC3CC(n3c(C)nc5ccccc53)C4)(c3cccc(F)c3)CC2)c(Cl)cc1F` (stereo not given), the Potency result is “inactive”.

`O=[N+]([O-])c1cccc(C(F)(F)F)c1`: the Potency result is “inactive”.

Take `N#CCCCC(C#N)CCC#N` (stereo not given): the Potency entry was “inactive”.

Regarding `CCCCCCCCOC(=O)c1ccc(O)cc1`, the Potency result is “inactive”.

Take `O=C(O)Cc1cc(I)c(Oc2ccc(O)c(I)c2)c(I)c1`: the Potency entry was “inactive”.

For `COC(=O)[C@]1(C)CCC[C@@]2(C)[C@H]1CC=C1C=C(C(C)C)CC[C@@H]12`, the Potency entry was “inactive”.

Regarding `C=CCOc1ccccc1OCC(O)CNC(C)C` (stereo not given), the Potency result is “inactive”.

On to `Brc1c(NC2=NCCN2)ccc2nccnc12`, for which the Potency entry was “inactive”.

`CC(=O)OC(C)OC(C)=O`: the Potency result was “inactive”.

In the case of `O=C(O)c1c2ccccc2cc2ccccc12`, the Potency result is “inactive”.

For the compound `CN(C)c1ccc(C2(c3ccc(N(C)C)cc3)OC(=O)c3cc(N(C)C)ccc32)cc1`, the Potency result was “inactive”.

As for `CN(c1nccc(=O)[nH]1)C1CCN(c2nc3ccccc3n2Cc2ccc(F)cc2)CC1`, the Potency entry was “inactive”.

Take `CC(C)(C)CCCCCCOC(=O)c1ccccc1C(=O)OCCCCCCC(C)(C)C`: the Potency result is “inactive”.

On to `S=c1[nH]c2ccccc2s1`, for which the Potency result was “inactive”.

For `CCOc1ccc2[nH]cc(C(=O)NCc3ccccc3)c(=O)c2n1`, the Potency entry is “inactive”.

Regarding `COC(=O)c1ccc(C(=O)O)cc1`, the Potency entry was “inactive”.

`c1cc(CN2CCCCC2)cc(OCCCNc2nc3ccccc3s2)c1`: the Potency entry was “inactive”.

With `CSc1c(Cl)c(Cl)c(Cl)c(Cl)c1Cl`, the Potency entry was “inactive”.
